Tests used:
Experiment in all cases: DAPPL (digital affinity profiling via proximity ligation, sequencing); 10 mM Tris-HCl pH 7.5, 50 mM NaCl, 1 mM DTT, 4% glycerol, room temperature, 30 min; GST-TFs on glutathione beads, 16-mer random dsDNA library, 0.1% formaldehyde crosslink after washing; high values mean tight binding
FEV = biological target: T1, FEV (Homo sapiens, UniProt Q99581 1-238); conditions: protein: recombinant; tags: N-terminal GST; dsDNA, one strand shown
T1 sequence: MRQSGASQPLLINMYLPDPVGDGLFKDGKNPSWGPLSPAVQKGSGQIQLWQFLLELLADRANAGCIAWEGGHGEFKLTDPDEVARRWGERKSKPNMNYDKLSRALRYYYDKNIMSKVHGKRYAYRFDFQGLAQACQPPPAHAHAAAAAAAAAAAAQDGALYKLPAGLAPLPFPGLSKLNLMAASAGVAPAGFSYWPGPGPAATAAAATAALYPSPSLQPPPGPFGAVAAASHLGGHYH
Method in brief: (§1)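 Binding signal is each hexamer's read frequency for a factor divided by its frequency in the tag-only sample. The factors were GST-fused human transcription factors from yeast, captured on glutathione beads, DNA-barcoded and pooled with that sample. Pools were incubated with 200 nmole of a random double-stranded 16-mer DNA library in Tris/NaCl/DTT/glycerol buffer at room temperature for 30 min, then washed, crosslinked with 0.1% formaldehyde, proximity-ligated with BsaI/T4 ligase (1 h, 37 °C), PCR-amplified and sequenced on an Illumina NextSeq500.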

ETV5 = ETV5 (Homo sapiens, UniProt P41161 1-510); conditions: protein: recombinant; tags: N-terminal GST; dsDNA, one strand shown
Sequence of ETV5 (P41161 whole entry): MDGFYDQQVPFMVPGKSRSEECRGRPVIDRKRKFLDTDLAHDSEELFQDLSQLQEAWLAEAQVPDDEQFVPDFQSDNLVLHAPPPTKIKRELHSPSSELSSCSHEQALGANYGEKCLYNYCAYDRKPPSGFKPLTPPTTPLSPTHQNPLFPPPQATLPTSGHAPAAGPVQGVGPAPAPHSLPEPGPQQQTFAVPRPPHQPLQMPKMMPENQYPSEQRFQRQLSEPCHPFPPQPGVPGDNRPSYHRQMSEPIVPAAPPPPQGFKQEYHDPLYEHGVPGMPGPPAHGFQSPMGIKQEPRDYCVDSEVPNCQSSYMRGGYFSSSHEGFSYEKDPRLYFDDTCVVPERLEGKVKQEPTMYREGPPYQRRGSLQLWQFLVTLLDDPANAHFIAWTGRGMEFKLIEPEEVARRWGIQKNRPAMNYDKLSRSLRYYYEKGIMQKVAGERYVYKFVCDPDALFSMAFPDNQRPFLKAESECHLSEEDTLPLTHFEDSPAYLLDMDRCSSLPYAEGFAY
Method in brief: as §1

HSF1 = HSF1 (Homo sapiens, UniProt Q00613 1-529); conditions: protein: recombinant; tags: N-terminal GST; chain copies: 3; dsDNA, one strand shown
Sequence of HSF1 (Q00613 whole entry): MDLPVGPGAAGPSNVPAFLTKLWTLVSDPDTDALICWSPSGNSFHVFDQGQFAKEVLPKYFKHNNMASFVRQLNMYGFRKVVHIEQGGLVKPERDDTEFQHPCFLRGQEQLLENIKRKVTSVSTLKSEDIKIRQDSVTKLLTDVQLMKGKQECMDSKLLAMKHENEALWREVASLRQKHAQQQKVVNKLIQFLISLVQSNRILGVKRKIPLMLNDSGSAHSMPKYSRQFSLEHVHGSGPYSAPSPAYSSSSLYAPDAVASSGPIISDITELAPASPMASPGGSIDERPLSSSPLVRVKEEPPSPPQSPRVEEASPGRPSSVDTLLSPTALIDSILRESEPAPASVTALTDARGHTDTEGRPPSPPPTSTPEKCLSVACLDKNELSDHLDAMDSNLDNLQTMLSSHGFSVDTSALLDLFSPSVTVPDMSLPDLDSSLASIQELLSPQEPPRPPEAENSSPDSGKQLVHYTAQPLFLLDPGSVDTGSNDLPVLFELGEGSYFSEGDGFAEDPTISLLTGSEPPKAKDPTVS
Method in brief: as §1

SPIC = biological target: T2, SPIC (Homo sapiens, UniProt Q8N5J4 1-248); conditions: protein: recombinant; tags: N-terminal GST; dsDNA, one strand shown
T2 sequence: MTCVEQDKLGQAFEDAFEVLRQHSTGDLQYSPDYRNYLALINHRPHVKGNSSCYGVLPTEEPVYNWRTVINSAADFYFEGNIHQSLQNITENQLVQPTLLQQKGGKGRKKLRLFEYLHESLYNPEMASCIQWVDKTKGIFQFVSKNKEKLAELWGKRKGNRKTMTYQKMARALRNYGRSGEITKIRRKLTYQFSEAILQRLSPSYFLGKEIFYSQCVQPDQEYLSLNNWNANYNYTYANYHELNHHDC
Method in brief: as §1

ELF4 = ELF4 (Homo sapiens, UniProt Q99607 1-663); conditions: protein: recombinant; tags: N-terminal GST; dsDNA, one strand shown
Sequence of ELF4 (Q99607 whole entry): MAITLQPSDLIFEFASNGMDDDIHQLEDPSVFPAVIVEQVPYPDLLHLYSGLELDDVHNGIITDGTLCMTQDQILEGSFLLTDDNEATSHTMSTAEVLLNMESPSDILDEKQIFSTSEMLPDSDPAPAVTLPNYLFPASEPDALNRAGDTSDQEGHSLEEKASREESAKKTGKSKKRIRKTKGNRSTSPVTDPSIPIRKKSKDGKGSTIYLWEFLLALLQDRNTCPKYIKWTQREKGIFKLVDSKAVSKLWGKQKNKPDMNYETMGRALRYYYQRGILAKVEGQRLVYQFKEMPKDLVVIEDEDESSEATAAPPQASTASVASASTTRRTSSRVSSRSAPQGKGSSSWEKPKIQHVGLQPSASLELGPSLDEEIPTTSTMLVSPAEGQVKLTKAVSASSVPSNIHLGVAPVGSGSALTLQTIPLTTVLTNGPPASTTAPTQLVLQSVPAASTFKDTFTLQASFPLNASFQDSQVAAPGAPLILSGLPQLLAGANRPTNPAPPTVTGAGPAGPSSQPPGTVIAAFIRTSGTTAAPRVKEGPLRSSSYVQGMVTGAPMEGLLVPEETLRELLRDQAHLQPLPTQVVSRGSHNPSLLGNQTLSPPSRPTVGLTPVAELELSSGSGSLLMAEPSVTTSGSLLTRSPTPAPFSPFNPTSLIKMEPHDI
Method in brief: as §1

ELK4 = biological target: T3, ELK4 (Homo sapiens, UniProt P28324-2 1-405); conditions: protein: recombinant; tags: N-terminal GST; dsDNA, one strand shown
T3 sequence: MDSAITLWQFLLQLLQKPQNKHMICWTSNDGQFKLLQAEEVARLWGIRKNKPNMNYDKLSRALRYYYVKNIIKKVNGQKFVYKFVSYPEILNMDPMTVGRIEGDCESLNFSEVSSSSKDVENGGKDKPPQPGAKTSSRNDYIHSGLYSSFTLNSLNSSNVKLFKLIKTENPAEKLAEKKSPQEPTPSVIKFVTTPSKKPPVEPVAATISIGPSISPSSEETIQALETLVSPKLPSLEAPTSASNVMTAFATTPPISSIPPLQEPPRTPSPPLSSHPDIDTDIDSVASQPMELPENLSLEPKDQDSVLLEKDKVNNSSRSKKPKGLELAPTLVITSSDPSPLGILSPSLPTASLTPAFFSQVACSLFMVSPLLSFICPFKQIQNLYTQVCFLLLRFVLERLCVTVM
Method in brief: as §1

ETV2 = biological target: T4, ETV2 (Homo sapiens, UniProt O00321 1-342); conditions: protein: recombinant; tags: N-terminal GST; dsDNA, one strand shown
T4 sequence: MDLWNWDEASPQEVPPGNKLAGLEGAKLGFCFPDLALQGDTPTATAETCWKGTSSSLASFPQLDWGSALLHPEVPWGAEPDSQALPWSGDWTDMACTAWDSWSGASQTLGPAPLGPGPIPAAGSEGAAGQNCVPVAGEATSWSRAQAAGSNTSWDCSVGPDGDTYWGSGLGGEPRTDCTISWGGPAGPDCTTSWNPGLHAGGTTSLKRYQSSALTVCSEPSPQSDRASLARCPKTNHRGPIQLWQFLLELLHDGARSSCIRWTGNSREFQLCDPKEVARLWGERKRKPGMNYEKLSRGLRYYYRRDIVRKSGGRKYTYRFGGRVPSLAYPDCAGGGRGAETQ
Method in brief: as §1

ELF3 = biological target: T5, ELF3 (Homo sapiens, UniProt P78545 1-371); conditions: protein: recombinant; tags: N-terminal GST; dsDNA, one strand shown
T5 sequence: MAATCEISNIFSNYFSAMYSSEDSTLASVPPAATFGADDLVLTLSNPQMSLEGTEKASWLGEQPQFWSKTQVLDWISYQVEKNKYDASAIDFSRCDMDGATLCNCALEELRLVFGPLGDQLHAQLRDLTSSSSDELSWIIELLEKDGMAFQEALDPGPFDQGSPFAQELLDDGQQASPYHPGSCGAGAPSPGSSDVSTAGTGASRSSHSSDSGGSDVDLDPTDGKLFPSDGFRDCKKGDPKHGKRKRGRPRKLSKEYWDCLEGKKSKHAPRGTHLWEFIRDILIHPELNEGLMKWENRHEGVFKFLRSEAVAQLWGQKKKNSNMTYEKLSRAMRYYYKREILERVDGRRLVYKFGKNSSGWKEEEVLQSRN
Method in brief: as §1

CRX = CRX (Homo sapiens, UniProt O43186 1-299); conditions: protein: recombinant; tags: N-terminal GST; dsDNA, one strand shown
Sequence of CRX (O43186 whole entry): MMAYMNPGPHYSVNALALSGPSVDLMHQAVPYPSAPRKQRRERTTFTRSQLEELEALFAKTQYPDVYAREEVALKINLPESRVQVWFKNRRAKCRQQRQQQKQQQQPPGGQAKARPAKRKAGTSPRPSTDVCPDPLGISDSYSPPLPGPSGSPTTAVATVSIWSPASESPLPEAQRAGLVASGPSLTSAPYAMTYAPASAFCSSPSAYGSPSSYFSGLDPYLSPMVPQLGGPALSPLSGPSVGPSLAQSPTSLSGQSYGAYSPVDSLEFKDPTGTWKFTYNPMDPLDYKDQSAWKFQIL
Method in brief: as §1

ETV1 = ETV1 (Homo sapiens, UniProt P50549 1-477); conditions: protein: recombinant; tags: N-terminal GST; dsDNA, one strand shown
Sequence of ETV1 (P50549 whole entry): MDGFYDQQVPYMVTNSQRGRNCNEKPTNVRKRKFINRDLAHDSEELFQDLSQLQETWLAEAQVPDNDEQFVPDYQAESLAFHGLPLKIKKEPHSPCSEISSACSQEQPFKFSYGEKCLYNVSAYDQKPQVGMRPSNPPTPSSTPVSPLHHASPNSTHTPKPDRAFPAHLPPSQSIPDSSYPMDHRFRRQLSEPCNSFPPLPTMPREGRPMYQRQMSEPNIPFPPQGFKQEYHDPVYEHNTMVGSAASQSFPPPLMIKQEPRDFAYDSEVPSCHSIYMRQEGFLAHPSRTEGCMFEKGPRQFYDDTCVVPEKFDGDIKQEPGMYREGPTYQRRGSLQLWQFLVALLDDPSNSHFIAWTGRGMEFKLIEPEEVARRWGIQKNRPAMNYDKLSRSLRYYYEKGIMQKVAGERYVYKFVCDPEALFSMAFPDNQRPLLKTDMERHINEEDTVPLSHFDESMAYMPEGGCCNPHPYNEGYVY
Method in brief: as §1

ERF = biological target: T6, ERF (Homo sapiens, UniProt P50548 1-548); conditions: protein: recombinant; tags: N-terminal GST; dsDNA, one strand shown
T6 sequence: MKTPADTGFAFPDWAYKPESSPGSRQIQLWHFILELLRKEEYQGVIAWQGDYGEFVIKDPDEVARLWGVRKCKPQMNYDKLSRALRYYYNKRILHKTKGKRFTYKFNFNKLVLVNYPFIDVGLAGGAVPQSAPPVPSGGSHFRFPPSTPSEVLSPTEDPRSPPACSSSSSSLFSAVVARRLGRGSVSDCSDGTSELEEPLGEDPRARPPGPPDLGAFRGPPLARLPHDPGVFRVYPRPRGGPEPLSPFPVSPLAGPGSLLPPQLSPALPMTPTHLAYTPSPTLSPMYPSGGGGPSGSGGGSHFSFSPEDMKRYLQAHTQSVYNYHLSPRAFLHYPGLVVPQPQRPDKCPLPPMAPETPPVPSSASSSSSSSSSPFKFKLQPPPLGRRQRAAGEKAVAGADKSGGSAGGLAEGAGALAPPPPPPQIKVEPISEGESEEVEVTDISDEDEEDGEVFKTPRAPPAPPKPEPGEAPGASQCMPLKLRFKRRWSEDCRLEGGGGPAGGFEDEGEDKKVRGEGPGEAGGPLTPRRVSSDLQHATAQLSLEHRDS
Method in brief: as §1

ETV3L = biological target: T7, ETV3L (Homo sapiens, UniProt Q6ZN32 1-361); conditions: protein: recombinant; tags: N-terminal GST; dsDNA, one strand shown
T7 sequence: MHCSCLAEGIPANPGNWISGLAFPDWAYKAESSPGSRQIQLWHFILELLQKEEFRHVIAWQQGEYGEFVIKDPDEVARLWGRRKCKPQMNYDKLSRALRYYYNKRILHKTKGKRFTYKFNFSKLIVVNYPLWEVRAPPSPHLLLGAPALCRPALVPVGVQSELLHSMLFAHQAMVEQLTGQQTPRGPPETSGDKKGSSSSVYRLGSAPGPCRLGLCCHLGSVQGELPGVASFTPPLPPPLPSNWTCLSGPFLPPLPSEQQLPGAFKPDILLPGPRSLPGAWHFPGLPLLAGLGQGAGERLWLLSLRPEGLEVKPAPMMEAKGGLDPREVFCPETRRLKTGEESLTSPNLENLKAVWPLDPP
Method in brief: as §1

ETS2 = biological target: T8, ETS2 (Homo sapiens, UniProt P15036 1-469); conditions: protein: recombinant; tags: N-terminal GST; dsDNA, one strand shown
T8 sequence: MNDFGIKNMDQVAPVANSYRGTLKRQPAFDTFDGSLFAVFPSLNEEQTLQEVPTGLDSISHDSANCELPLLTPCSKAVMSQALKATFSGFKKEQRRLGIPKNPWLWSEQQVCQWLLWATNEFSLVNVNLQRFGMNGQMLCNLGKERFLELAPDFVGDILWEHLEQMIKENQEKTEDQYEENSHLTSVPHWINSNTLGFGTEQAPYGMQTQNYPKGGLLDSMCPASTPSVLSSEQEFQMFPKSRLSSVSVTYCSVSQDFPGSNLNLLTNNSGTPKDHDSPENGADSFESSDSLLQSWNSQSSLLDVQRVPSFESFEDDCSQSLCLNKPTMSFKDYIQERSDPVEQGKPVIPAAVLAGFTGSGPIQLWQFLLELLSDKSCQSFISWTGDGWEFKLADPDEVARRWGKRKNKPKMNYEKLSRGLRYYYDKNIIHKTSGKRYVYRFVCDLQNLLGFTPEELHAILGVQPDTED
Method in brief: as §1

SPDEF = biological target: T9, SPDEF (Homo sapiens, UniProt O95238 1-335); conditions: protein: recombinant; tags: N-terminal GST; dsDNA, one strand shown
T9 sequence: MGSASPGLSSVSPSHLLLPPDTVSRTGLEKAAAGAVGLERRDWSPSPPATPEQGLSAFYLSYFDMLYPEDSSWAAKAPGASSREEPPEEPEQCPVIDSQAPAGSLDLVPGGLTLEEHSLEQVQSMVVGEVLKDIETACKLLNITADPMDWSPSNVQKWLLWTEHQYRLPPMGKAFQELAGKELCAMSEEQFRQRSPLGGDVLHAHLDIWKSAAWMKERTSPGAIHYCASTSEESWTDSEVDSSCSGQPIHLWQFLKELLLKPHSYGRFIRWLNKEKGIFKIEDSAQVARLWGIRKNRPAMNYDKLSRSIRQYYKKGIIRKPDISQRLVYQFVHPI
Method in brief: as §1

ETV7 = biological target: T10, ETV7 (Homo sapiens, UniProt Q9Y603 1-341); conditions: protein: recombinant; tags: N-terminal GST; dsDNA, one strand shown
T10 sequence: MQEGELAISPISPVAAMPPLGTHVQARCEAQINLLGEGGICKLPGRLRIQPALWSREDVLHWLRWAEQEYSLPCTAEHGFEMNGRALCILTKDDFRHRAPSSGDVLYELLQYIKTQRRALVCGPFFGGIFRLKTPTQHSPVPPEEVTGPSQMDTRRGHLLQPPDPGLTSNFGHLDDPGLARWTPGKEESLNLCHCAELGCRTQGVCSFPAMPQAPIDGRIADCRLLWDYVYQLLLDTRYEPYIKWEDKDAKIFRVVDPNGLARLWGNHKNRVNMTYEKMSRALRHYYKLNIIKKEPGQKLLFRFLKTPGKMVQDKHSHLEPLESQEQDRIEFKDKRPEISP
Method in brief: as §1

ELF5 = biological target: T11, ELF5 (Homo sapiens, UniProt Q9UKW6-2 1-255); conditions: protein: recombinant; tags: N-terminal GST; dsDNA, one strand shown
T11 sequence: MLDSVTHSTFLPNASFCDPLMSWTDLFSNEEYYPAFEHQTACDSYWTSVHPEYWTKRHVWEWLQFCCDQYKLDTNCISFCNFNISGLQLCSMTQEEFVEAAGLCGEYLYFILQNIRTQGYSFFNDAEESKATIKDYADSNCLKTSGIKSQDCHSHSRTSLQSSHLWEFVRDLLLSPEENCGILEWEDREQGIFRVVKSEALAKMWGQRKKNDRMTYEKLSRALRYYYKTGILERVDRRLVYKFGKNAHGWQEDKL
Method in brief: as §1

ETV3 = biological target: T12, ETV3 (Homo sapiens, UniProt P41162-2 1-143); conditions: protein: recombinant; tags: N-terminal GST; dsDNA, one strand shown
T12 sequence: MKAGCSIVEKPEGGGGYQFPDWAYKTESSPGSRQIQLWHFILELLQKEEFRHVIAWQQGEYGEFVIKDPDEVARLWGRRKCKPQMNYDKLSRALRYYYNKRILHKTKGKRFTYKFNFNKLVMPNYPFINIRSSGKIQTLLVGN
Method in brief: as §1

ETV6 = ETV6 (Homo sapiens, UniProt P41212 1-452); conditions: protein: recombinant; tags: N-terminal GST; dsDNA, one strand shown
Sequence of ETV6 (P41212 whole entry): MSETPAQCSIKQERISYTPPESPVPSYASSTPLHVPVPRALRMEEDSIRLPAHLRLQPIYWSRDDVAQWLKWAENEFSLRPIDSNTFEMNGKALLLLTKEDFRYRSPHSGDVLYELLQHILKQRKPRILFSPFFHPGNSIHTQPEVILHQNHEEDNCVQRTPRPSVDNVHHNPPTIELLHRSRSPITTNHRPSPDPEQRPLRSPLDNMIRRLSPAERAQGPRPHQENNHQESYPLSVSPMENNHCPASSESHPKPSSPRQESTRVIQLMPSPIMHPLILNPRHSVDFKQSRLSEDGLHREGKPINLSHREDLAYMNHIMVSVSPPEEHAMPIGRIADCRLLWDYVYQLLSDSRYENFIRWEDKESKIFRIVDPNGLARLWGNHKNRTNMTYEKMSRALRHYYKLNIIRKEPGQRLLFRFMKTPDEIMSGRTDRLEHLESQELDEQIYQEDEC
Method in brief: as §1

Sequence: TAAACG
- binding signal (FEV): 1.12 fold enrichment (6-mer frequency, TF over GST control)
- binding signal (ETV5): 1.07 fold enrichment (6-mer frequency, TF over GST control)
- binding signal (HSF1): 1.19 fold enrichment (6-mer frequency, TF over GST control)
- binding signal (SPIC): 1.05 fold enrichment (6-mer frequency, TF over GST control)
- binding signal (ELF4): 1.13 fold enrichment (6-mer frequency, TF over GST control)
- binding signal (ELK4): 1.2 fold enrichment (6-mer frequency, TF over GST control)
- binding signal (ETV2): 1.09 fold enrichment (6-mer frequency, TF over GST control)
- binding signal (ELF3): 1.07 fold enrichment (6-mer frequency, TF over GST control)
- binding signal (CRX): 1.44 fold enrichment (6-mer frequency, TF over GST control)
- binding signal (ETV1): 1.13 fold enrichment (6-mer frequency, TF over GST control)
- binding signal (ERF): 1.11 fold enrichment (6-mer frequency, TF over GST control)
- binding signal (ETV3L): 1.07 fold enrichment (6-mer frequency, TF over GST control)
- binding signal (ETS2): 1.16 fold enrichment (6-mer frequency, TF over GST control)
- binding signal (SPDEF): 1.11 fold enrichment (6-mer frequency, TF over GST control)
- binding signal (ETV7): 1.1 fold enrichment (6-mer frequency, TF over GST control)
- binding signal (ELF5): 1.1 fold enrichment (6-mer frequency, TF over GST control)
- binding signal (ETV3): 1.15 fold enrichment (6-mer frequency, TF over GST control)
- binding signal (ETV6): 1.14 fold enrichment (6-mer frequency, TF over GST control)
